Test results as given in PubChem BioAssay (EPA / NIEHS).
Inconclusive results are not listed. Active and inactive are the calls of the source. How the source made its calls: active means hit-call score of the fitted dose curve at least 0.9, where 1 is the maximum; inconclusive means response in the unintended direction; inactive means score below 0.9.

What follows are compounds tested against rat Vasopressin 1 Receptor (V1), Avpr1a (gene 25107) (UniProt P30560) (assay: NVS_GPCR_rV1: NovaScreen (NVS) G Protein-Coupled Receptor Assay for rat Vasopressin 1 Receptor (V1) (AID 2283316)).
Sequence of rat Vasopressin 1 Receptor (V1), Avpr1a (gene 25107) (P30560 whole entry, looked up): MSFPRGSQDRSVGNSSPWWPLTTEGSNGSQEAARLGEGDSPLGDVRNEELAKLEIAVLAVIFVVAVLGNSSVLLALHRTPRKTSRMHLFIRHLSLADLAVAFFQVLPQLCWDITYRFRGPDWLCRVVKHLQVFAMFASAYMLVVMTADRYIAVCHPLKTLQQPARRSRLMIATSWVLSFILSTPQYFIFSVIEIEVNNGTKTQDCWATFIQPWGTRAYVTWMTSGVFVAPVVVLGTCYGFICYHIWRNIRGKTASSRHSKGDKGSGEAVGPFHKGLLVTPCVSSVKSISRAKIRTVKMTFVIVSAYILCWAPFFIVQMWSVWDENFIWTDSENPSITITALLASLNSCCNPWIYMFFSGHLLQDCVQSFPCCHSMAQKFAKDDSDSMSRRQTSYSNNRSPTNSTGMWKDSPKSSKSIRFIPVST
Procedure: NVS_GPCR_rV1 is a biochemical, single-readout assay that uses extracted gene-proteins from Rat liver membranes in a tissue-based cell-free assay. Measurements were taken 1.5 hours after chemical dosing in a 48-well plate.NVS_GPCR_rV1 is one of one assay component(s) measured or calculated from the NVS_GPCR_rV1 assay. It is designed to make measurements of radioligand binding, a form of binding reporter, as detected with scintillation counting signals by Filter-based radiodetection technology.Data from the assay component NVS_GPCR_rV1 was analyzed into 1 assay endpoint. This assay endpoint, NVS_GPCR_rV1, was analyzed in the positive analysis fitting direction relative to DMSO as the negative control and baseline of activity. Using a type of binding reporter, loss-of-signal activity can be used to understand changes in the binding as they relate to the gene Avpr1a. Furthermore, this assay endpoint can be referred to as a primary readout, because the performed assay has only produced 1 assay endpoint. To generalize the intended target to other relatable targets, this assay endpoint is annotated to the gpcr intended target family, where the subfamily is rhodopsin-like receptor.
Binding assays used specific radioligands (tritiated, iodinated) with non-radioactive competitive displacement ligands in agonist or antagonist protocols (as indicated) and various reference compounds and inhibitors to titrate specific binding to receptors and transporters. Most enzyme assays (CYPs, kinases, phosphatases, proteases, HDACs) used recombinant protein and specific substrates (fluorescence mostly, some colorimetric and radioactive) and inhibitors, followed by a biochemical separation of substrate and product. All assays for the biochemical HTS were initially run in duplicate at a single concentration (10 uM for CYP450 assays and 25 uM for all others). Assay-chemical combinations meeting a pre-defined threshold (e.g., 30% inhibition and other criteria defined below) were then run in singleton concentration-response format with maximum concentration of 20 uM for CYPs and 50 uM for all others. Each assay was run with positive and negative controls, and concurrent controls on every plate. The follow-up (secondary) screen tested active chemical-pairs in concentration series, as well as a few additional assays not tested in the primary screen, some selected negative inactives, and several cases re-run in the concentration series for confirmatory purposes.
For `Clc1ccccc1C(c1ccccc1)(c1ccccc1)n1ccnc1`, the AC50 was 36.5 µM (active).
For `Cc1occc1C(=O)Nc1ccc(C(=O)N2CCC(F)(F)/C(=C\C(=O)N3CCC(N4CCCCC4)CC3)c3ccccc32)cc1`, the outcome was “inactive”.
With `O=C1O[C@H]([C@@H](O)CO)C(O)=C1O` the AC50 was 6.57 µM (active).
`Cc1c2ccccc2c(C)c2c1ccc1ccccc12` was tested, and the AC50 was 25 µM (active).
`CCN(Cc1cccnc1)C(=O)c1cccc(Cl)c1[C@]1(C)C(=O)N(Cc2ccc(OC)cc2OC)c2ccc(Cl)cc21` was tested, and the AC50 was 29 µM (active).
`COc1ccc2cc(S(=O)(=O)N[C@H](CC(=O)N[C@H](Cc3ccc(CN4[C@H](C)CCC[C@@H]4C)cc3)C(=O)N(C)C(C)C)c3ccc4c(c3)OCO4)ccc2c1` was tested, and the outcome was “inactive”.
In the case of `CN(C)C(=O)C1(N2CCCCC2)CCN(CC[C@@]2(c3ccc(Cl)c(Cl)c3)CN(C(=O)c3ccccc3)CCO2)CC1`, the AC50 is reported as 38.2 µM (active).
For `NCc1cccc(C2CCN(C(=O)c3ccc(C#Cc4ccccc4F)o3)CC2)c1`, the outcome was “inactive”.
